This is an account of results in PubChem BioAssay (Tox21).

Values without a mark were called inactive. Inconclusive results are not listed. Active and inactive are the calls of the source. Unless noted, the call rests on the fitted dose curve; in most records, active means well fitted curve in the direction sought with a large enough effect in the repeat runs; inconclusive means weak or mixed curves; inactive means no such curve, though single readings can be large; an effect the other way counts as inactive or inconclusive.

Test [1] in a line: qHTS assay to identify small molecule agonists of the constitutive androstane receptor (CAR) signaling pathway - cell viability counter screen (AID 1224836). Further: on the % scale 0 is the no-effect control and ±100 the full control effect; nearly all actives have a fitted effect of over 45% in size. Summed up: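 Multiplexed viability check: HepG2-CYP2B6-hCAR cells, 15-point compound dosing, 0.75 uM PK11195 final, 23 h at 37 C, CellTiter-Fluor fluorescence.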
Background: Quantitative high-throughput screening tests each substance at several concentrations.

Test [2] is described as follows: qHTS assay to identify small molecule antagonists of the constitutive androstane receptor (CAR) signaling pathway - cell viability counter screen (AID 1224837). Further: on the % scale 0 is the no-effect control and ±100 the full control effect; nearly all actives have a fitted effect of over 45% in size. In outline:
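In quantitative HTS format, compounds at 15 concentrations were applied to HepG2 cells double-transfected with hCAR and CYP2B6-2.2kb under 50 nM CITCO stimulation; live-cell protease activity was read after 23 hr via CellTiter-Fluor.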

Test [3] has as its target Nuclear receptor subfamily 1 group I member 3 (Homo sapiens) (UniProt Q14994). The test is described as follows: qHTS assay to identify small molecule antagonists of the constitutive androstane receptor (CAR) signaling pathway (AID 1224838). Further: on the % scale 0 is the no-effect control and ±100 the full control effect; nearly all actives have a fitted effect of over 40% in size. Summed up:
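CITCO-stimulated (50 nM final) HepG2 cells stably transfected with hCAR and CYP2B6-2.2kb luciferase were exposed to compounds at 15 concentrations for 24 h at 37 C/5% CO2. A luciferase reagent was added and luminescence recorded after 30 min.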

Test [4] in a line: qHTS assay to identify small molecule antagonists of the estrogen related receptor signaling pathway with the pleiotropic PPARgamma coactivator (PGC) from Tox21 10K library - cell viability counter screen (AID 1224840; active means well fitted cell-killing curve with a large enough effect in the repeat runs, not every such curve was filed as active; further: on the % scale 0 is the no-effect control and ±100 the full control effect; nearly all actives have a fitted effect of over 40% in size). In outline:
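Viability counter screen, PGC/ERR cells: 17.5 h compound exposure at 37 C, CellTiter-Fluor fluorescence endpoint.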

The target of test [5] is Thyrotropin receptor (Homo sapiens) (UniProt P16473). Put plainly: qHTS assay to identify small molecule agonists of the thyroid stimulating hormone receptor (TSHR) signaling pathway (AID 1224843; calls by dose curve; further: on the % scale 0 is the no-effect control and ±100 the full control effect; nearly all actives have a fitted effect of over 45% in size). In outline:
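Agonist-mode screen: TSHR HEK293 cells received test chemicals for half an hour at room temperature, then HTRF cAMP detection reagents for one hour prior to fluorescence measurement. Each chemical ran as a 15-concentration series, triplicated.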

Test [6] in a line: qHTS assay to identify small molecule agonists of the hypoxia (HIF-1) signaling pathway - cell viability counter screen (AID 1224844; calls by dose curve; further: on the % scale 0 is the no-effect control and ±100 the full control effect; nearly all actives have a fitted effect of over 50% in size). Summed up: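 Same wells as the HIF-1 reporter screen; ME-180 cells carrying HRE-bla, 17 hr treatment at 37C; CellTiter-Glo luminescence read after 30 min at room temperature.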
A short description of test [7]: qHTS assay to identify small molecule agonists of the hypoxia (HIF-1) signaling pathway (AID 1224846; active means well fitted activation curve with a large enough effect in the signal ratio in the repeat runs, not every such curve was filed as active; the % refers to the signal ratio; further: on the % scale 0 is the no-effect control and ±100 the full control effect). In outline: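 In ME-180 cells bearing an HRE-bla construct, 17 h treatment with DMSO-dissolved compounds at 37C was followed by CCF4-AM loading to quantify reporter induction.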
A short description of test [8]: qHTS RealTime-Glo MT Cell Viability Assay in HepG2 cells - 24 hour (AID 1224867). Further: on the % scale 0 is the no-effect control and ±100 the full control effect; nearly all actives have a fitted effect of over 50% in size. Summed up:
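HepG2 cells were seeded at 600 cells/well together with NanoLuc luciferase and a cell-permeant prosubstrate, preincubated 5 h at 37 C/5% CO2, then pin-dosed with compounds in DMSO. Nonlytic luminescence from viable cells was read at each time point.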

Test [9] can be described thus: qHTS RealTime-Glo MT Cell Viability Assay in HEK293 cells - 32 hour (AID 1224868). Further: nearly all actives have a fitted effect of over 50% in size. Further: potency means the concentration at half of the fitted maximal effect. Summed up: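 HEK293 cells were seeded at 600 cells/well together with NanoLuc luciferase and cell-permeant prosubstrate, preincubated 5 h at 37 C/5% CO2, then given compound in DMSO by pintool. Luminescence from viable-cell prosubstrate reduction was read repeatedly over 40 h.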
Test [10] in a line: A CellTox Green Cytotoxicity Assay to monitor cytotoxicity in HEK293 cells - 0 hour (AID 1224869). Further: on the % scale 0 is the no-effect control and ±100 the full control effect; nearly all actives have a fitted effect of over 50% in size. In outline: (§1)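 Homogeneous no-lysis format: HEK293 cell suspension mixed with CellTox Green reagent, seeded, incubated 5 h at 37 C/5% CO2, then dosed by pintool with compound in DMSO.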
Test [11] is described as follows: qHTS RealTime-Glo MT Cell Viability Assay in HepG2 cells - 40 hour (AID 1224870). Summed up:
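HepG2 cells (600/well) mixed with RealTime-Glo MT reagent, settled 5 h at 37 C/5% CO2 before compound addition. Nonlytic NanoLuc luminescence from viable-cell prosubstrate reduction read repeatedly during 40 h treatment at 37 C.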

A short description of test [12]: A CellTox Green Cytotoxicity Assay to monitor cytotoxicity in HEK293 cells - 40 hour (AID 1224871). Further: on the % scale 0 is the no-effect control and ±100 the full control effect; nearly all actives have a fitted effect of over 45% in size. Summed up: as §1
Test [13] deals with Nuclear receptor subfamily 1 group I member 3 (Homo sapiens) (UniProt Q14994). Put plainly: qHTS assay to identify small molecule agonists of the constitutive androstane receptor (CAR) signaling pathway (AID 1224839).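 Further: HepG2 cells stably carrying human CAR and a CYP2B6 luciferase reporter; on the % scale 0 is the no-effect control and ±100 the full control effect; nearly all actives have a fitted effect of over 15% in size.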 In outline:
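Using human hepatoma HepG2 cells engineered with hCAR and a CYP2B6-2.2kb reporter, 15-concentration compound series were incubated 24 h alongside PK11195 at 0.75 uM final, with luminescence quantified afterwards.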

A short description of test [14]: qHTS assay to identify small molecule agonists of H2AX (AID 1224845; active means well fitted activation curve with a large enough effect in the signal ratio in the repeat runs, not every such curve was filed as active; the % refers to the signal ratio; further: on the % scale 0 is the no-effect control and ±100 the full control effect). Summed up:
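Wild-type CHO-K1 cells, plated overnight, exposed 3hr at 37C to 15 concentrations (0.76% DMSO final). Lysed, then HTRF anti-pH2AX (S139) cryptate and anti-H2AX-d2 antibodies, 24 hr room temperature; 665/620 nm emission read.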

A short description of test [15]: qHTS assay to identify small molecule agonists of H2AX - cell viability counter screen (AID 1224847; calls by dose curve; further: top concentration of the series differs between compounds; on the % scale 0 is the no-effect control and ±100 the full control effect; nearly all actives have a fitted effect of over 30% in size). In outline:
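After overnight plating of 1000 CHO-K1 cells per well, a 15-concentration compound series was applied for 3 hr at 37C. Luminescence from CellTiter-Glo, read following 30 min at room temperature, reflected cell viability.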

The nature of test [16]: qHTS assay to identify small molecule agonists of the estrogen related receptor signaling pathway with the pleiotropic PPARgamma coactivator (PGC) from Tox21 10K library (AID 1224842). Further: on the % scale 0 is the no-effect control and ±100 the full control effect; nearly all actives have a fitted effect of over 15% in size. Summed up:
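PGC/ERR reporter cell line, 2,000 cells per well, incubated 6 h at 37 C before 23 nL compound in DMSO was added. After 18 h at 37 C, One-Glo luminescence read following 30 min at room temperature.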

Test [17] can be described thus: qHTS assay to identify small molecule agonists of the estrogen related receptor (ERR) signaling pathway from Tox21 library (AID 1224849; calls by dose curve; further: on the % scale 0 is the no-effect control and ±100 the full control effect; nearly all actives have a fitted effect of over 15% in size). The note with it: ERR reporter cell line, ONE-Glo luciferase, 18 h; at 92.4 µM (top of the series) unless noted. Summed up: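 Reporter cells (ERR, NTP source) treated with Tox21 10K compounds 18 h, 37 C. Readout: ONE-Glo luminescence, 30 min RT.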

The nature of test [18]: qHTS assay to identify small molecule antagonists of the estrogen related receptor (ERR) signaling pathway from Tox21 library (AID 1224848). In outline: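 Quantitative high-throughput format: ERR reporter cells (2,000/well) pre-incubated 6 h, treated 18 h at 37 C with compounds in DMSO alongside positive and negative controls, then read by ONE-Glo luminescence.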
The target in test [19] is Luciferin 4-monooxygenase (Photinus pyralis) (UniProt P08659). Put plainly: qHTS assay to identify small molecule inhibitors of firefly luciferase (AID 1224835). Further: potency means the concentration at half of the fitted maximal effect; nearly all actives have a fitted effect of over 25% in size. In outline:
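Biochemical qHTS: compounds run as interplate titrations against purified firefly enzyme, with D-luciferin and ATP each at its KM concentration. Light output recorded by CCD imaging.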

Nuclear receptor subfamily 1 group I member 3 (Homo sapiens), sequence (Q14994 whole entry, looked up): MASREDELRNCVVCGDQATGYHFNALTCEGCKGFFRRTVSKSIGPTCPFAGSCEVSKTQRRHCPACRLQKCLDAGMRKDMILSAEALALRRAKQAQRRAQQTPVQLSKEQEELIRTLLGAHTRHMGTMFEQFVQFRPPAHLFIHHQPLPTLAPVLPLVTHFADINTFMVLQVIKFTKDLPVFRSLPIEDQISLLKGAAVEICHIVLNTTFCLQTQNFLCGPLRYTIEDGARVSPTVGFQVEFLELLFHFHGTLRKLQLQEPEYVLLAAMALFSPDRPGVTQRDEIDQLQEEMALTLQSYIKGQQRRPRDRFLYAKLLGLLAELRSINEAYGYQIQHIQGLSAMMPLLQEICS
Thyrotropin receptor (Homo sapiens), sequence (P16473 whole entry, looked up): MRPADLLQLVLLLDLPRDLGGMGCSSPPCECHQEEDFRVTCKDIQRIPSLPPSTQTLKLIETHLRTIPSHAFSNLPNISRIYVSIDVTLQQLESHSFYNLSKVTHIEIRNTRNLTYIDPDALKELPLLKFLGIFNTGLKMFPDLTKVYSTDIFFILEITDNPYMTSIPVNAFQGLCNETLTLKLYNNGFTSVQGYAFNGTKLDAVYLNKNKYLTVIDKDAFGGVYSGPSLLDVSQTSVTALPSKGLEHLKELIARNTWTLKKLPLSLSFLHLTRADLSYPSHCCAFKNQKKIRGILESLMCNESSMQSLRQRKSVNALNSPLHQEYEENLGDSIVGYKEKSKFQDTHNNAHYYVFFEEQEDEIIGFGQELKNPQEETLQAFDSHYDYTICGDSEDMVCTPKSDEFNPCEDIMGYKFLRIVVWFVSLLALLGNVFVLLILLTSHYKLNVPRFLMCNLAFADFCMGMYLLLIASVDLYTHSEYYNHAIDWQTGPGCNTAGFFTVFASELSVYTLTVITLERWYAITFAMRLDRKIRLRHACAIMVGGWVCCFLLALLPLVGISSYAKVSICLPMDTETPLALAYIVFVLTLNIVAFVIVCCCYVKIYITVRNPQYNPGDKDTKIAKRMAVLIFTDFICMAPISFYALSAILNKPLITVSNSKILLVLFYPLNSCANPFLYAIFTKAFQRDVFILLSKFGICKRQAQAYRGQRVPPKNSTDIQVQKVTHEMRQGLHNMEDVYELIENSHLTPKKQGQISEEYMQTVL
Luciferin 4-monooxygenase (Photinus pyralis), sequence (P08659 whole entry, looked up): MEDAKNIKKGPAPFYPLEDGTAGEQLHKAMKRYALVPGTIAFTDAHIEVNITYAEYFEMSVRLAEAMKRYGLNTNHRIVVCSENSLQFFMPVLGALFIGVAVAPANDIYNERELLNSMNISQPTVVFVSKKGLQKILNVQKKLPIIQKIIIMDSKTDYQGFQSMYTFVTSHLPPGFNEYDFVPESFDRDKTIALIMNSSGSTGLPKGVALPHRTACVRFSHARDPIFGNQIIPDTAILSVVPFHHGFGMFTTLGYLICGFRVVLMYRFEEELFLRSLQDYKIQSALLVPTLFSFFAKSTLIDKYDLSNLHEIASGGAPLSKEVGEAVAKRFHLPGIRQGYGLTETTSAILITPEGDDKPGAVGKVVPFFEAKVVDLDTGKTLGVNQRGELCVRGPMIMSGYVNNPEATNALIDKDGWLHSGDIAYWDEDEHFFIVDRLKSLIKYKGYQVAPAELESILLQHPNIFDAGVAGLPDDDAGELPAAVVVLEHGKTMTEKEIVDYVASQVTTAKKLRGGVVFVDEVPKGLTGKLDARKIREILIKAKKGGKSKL

For `c1ccc2c(c1)ccc1c3ccccc3ccc21`, the Potency entry in test [1], in test [2], in test [5], in [9] and in test [12] was “inactive” throughout. Besides, the molecule was called inactive in test [3], in test [4], in [6], in test [7], in [8] and in test [10]. The call in test [11] was inactive.
In the case of `O=C(OCC(O)CO)c1ccccc1Nc1ccnc2c(C(F)(F)F)cccc12` (configuration not stated), the Potency result in test [1], in test [2], in test [13], in test [5], in test [15] and in test [12] was “inactive” throughout. In addition, the molecule was classed as inactive in test [3], in test [4], in test [6], in test [14], in test [7] and in [10]. Also, the result in test [11] was inactive. In addition, the Potency in test [9] is 4.25 µM (active).
`Cc1ccc2ccc(Cl)cc2n1`: the Potency result in test [1], in test [2], in test [13], in [15], in test [9] and in test [12] was “inactive” in each case. The outcome in test [4], in test [6], in test [14], in [7], in [8] and in [10] was inactive. Further, the result in [11] was inactive.
Consider `CC(=O)Nc1cccc(C)c1`, for which the Potency entry in test [1], in test [2], in test [5], in [15] and in test [12] was “inactive” in each case. Further, the molecule was called inactive in test [4], in test [6], in [14], in [7] and in test [10].
Consider `O=P(O)(O)OP(=O)(O)O`, for which the Potency result in test [1], in [2], in test [5], in test [15], in test [9] and in test [12] was “inactive” in each case. The result in [3], in [4], in [6], in test [14], in test [8] and in test [10] was inactive.
Regarding `OC[C@H](Cc1cccc(O)c1)[C@H](CO)Cc1cccc(O)c1`, the Potency result in [1], in test [2], in [13], in test [9] and in test [12] was “inactive” throughout. For the same molecule, the call in test [3], in test [4], in test [16], in test [6], in test [14] and in [7] was inactive. The call in test [8] and in test [10] was inactive. For the same molecule, in test [17], the activity change, positive = activation was -21.1%.
Turning to `CCCCOC(=O)c1ccccc1`, the Potency result in [1], in [5], in test [15], in test [18], in test [9] and in test [12] was “inactive” in each case. Moreover, the molecule was classed as inactive in [4], in test [16], in test [6], in test [14], in test [7] and in [8]. Moreover, in test [11], the result was inactive. Besides, in test [17], the activity change, positive = activation is 1.54%.
With `CC1=C(C(=O)O)N2C(=O)[C@@H](NC(=O)[C@H](N)c3ccc(O)cc3)[C@H]2SC1`, the Potency result in test [1], in [2], in test [13], in test [5], in [15] and in test [9] was “inactive” throughout. Moreover, in test [12], the Potency entry is “inactive”. Also, the molecule was called inactive in [3], in test [4], in [6], in [14], in test [8] and in test [10]. Further, in test [11], the molecule was called inactive.
Consider `O=C(c1ccc(O)cc1)c1ccc(O)c(O)c1O`, for which the Potency in [19] was 63.5 µM (active). Also, the call in [3], in test [4], in test [16], in test [6], in [7] and in test [8] was inactive. Moreover, the result in test [10] and in test [11] was inactive. Further, the Potency entry in [15], in [18], in test [9] and in [12] was “inactive” throughout. Also, the activity change, positive = activation in [17] is -5.51%.
